A selection: hits, their analogues and other compounds. The true share with any hit is near 4%.
CF NFkB inh = blocks PAF-induced NF-kB reporter in cystic fibrosis cells | KKLEB NF-kB-GFP reporter, GFP fluorescence overnight | inhibition, % at 5 µM | hit rate 0.86% among 360,000 | AID 588850;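 active means at least 50% inhibition at 5 µM, scaled per plate between neutral and stimulator controls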;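 further: PAF is a Pseudomonas aeruginosa culture filtrate used as stimulus; plate controls were PAF-stimulated DMSO wells for no effect and unstimulated DMSO wells for full effect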
Peg3 promoter = Peg3 promoter activity inhibition; inhibition, % at 20 µM; HeLa PEG-Prom luciferase reporter, luminescence, overnight; AID 588405; hit rate 1.7% among 360,000;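 active means inhibition of at least 50% at 20 µM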
TROY NFkB inh = inhibitors of TROY-dependent NF-kB signaling; Q293 LMP1-TROYcd NF-kB luciferase reporter, 4 h; inhibition, % at 10 µM; hit rate 0.98% among 360,000;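 active means compounds whose plate-normalised and pattern-corrected inhibition of the luciferase reporter signal at the single screening dose is 50% or more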
HIF-2a block = blocks HIF-2a reporter activity | 786-0 RCC cells HIF-2a reporter, luciferase luminescence, overnight | inhibition, % at 18.8 µM | hit rate 0.72% among 360,000;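 active means inhibition of the luminescence signal of 40% or more relative to plate controls, in a single-dose primary screen at 18.75 µM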
KKLEB cytotox = counter-screen for CF NF-kB inhibitors: cytotoxicity. KKLEB CF airway cells viability, ATPlite luminescence, overnight; active compounds read low; cells stimulated with P. aeruginosa culture filtrate. hit rate 0.36% among 360,000. activity change (cytotoxicity), % at 5 µM. AID 602141;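 active means corrected activity change at or below -50% at 5 µM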
TWEAK Fn14 block = blocks TWEAK-Fn14 interaction in a reporter cell assay | TWEAK-stimulated Fn14 reporter cells, luciferase luminescence, 8 h | inhibition, % at 10 µM | hit rate 2% among 360,000 | AID 1159606; in the data active means inhibition above about 50%
Numbers without * were called inactive; . = no result given.

SMILES	CF NFkB inh	Peg3 promoter	TROY NFkB inh	HIF-2a block	KKLEB cytotox	TWEAK Fn14 block
Cc1nc2ccccn2c1C(=O)Nc1ccc2c(c1)OCCO2	8.6	-173.1	67.5*	0.9	-7.5	85.0*
COC(=O)c1cc(S(=O)(=O)Nc2ccc(C)cn2)c[nH]1	6.2	15.0	10.2	4.5	2.0	2.1
COc1cc2c3nnc(-c4ccc(F)cc4)c-3cn(Cc3ccc(F)cc3)c2cc1OC	-200.8	97.8*	-60.3	0.2	-21.3	-229.3
CC[C@H](C)[C@@H](CN[C@H](C)CNC)NCCC(c1ccccc1)c1ccccc1	20.5	98.4*	-2.7	-3.0	-10.8	-18.8
O=C(NNC(=O)c1cccc(C(F)(F)F)c1)c1ccc(-n2cnnn2)cc1	8.6	10.2	-0.8	4.8	-4.6	32.6
CC(C)NC(=O)N(C)C[C@@H]1Oc2c(NC(=O)C3CCOCC3)cccc2C(=O)N([C@@H](C)CO)C[C@H]1C	-14.3	1.6	8.2	3.3	13.5	-0.8
c1ccc(-c2sc3ccccc3c2-c2ccc(OCCN3CCOCC3)cc2)cc1	17.5	14.3	-1.5	10.9	-3.3	-5.2
Cc1cc(/C=C2\Cc3ccccc3C2=O)c(C)n1-c1ccccc1	-14.7	48.8	5.6	43.9*	-35.2	53.9*
COc1ccc(-c2csc(-c3[nH]cnc3N)n2)cc1	-7.6	-17.1	3.3	15.2	-19.5	14.7
Cc1nc(N)c(C#N)c(-c2ccccc2)c1C	38.8	18.3	-2.7	26.9	-10.9	19.6
COc1ccc(C23CC4CC(CC(C(=O)O)(C4)C2)C3)c(F)c1	6.3	-5.9	0.4	-34.2	-16.1	0.5
CCC1Cc2[nH]c(=S)[nH]c(=O)c2C(c2ccc(F)cc2)O1 (configuration not stated)	-8.0	8.1	-3.9	10.8	9.9	1.6
Cc1nn(C(C)C(=O)c2cccc(Cl)c2)c(C)c1[N+](=O)[O-] (configuration not stated)	-0.4	5.8	1.7	7.6	-0.2	4.7
COc1cc(N(C)C)ccc1[C@]1(O)C(=O)N(C)c2ccc(Br)cc21	.	.	.	13.6	.	.
O=C(CN(c1ccccc1Cl)S(=O)(=O)c1ccccc1)NCc1ccccc1	23.6	20.6	-8.0	18.1	-4.2	12.6
CCOC(=O)c1ccc(NC(=S)P(=O)(c2ccccc2)c2ccccc2)cc1	-8.5	0.7	-13.0	-3.8	-5.1	71.4*
CC(=O)NCC(c1cccs1)S(=O)(=O)c1ccc(F)cc1 (configuration not stated)	1.1	0.3	4.0	12.5	11.1	-1.1
COc1ccc(OC)c(S(=O)(=O)Nc2cc3c4c(c2)CCC(=O)N4CCC3)c1	4.5	-15.3	-13.7	-0.6	-8.1	-7.4
COC(=O)c1cccc(NC(=O)CN2CCc3ccccc3C2)c1	-1.1	-4.4	8.0	0.4	-2.1	3.9
O=C(CC1CS(=O)(=O)CC1CC(=O)Nc1ccc2c(c1)OCCO2)Nc1ccc2c(c1)OCCO2 (configuration not stated)	-13.9	23.4	-2.5	19.5	-11.0	91.3*
O=C(Nc1ccc(Br)cc1)c1ccc(F)c(S(=O)(=O)NCc2cccs2)c1	10.6	17.0	41.1	5.8	-12.0	57.6*
COc1cccc(-c2cc3onc(-c4ccccc4)c3c(=O)n2C)c1	-6.9	-282.6	61.2*	-184.4	-22.9	70.4*
Cc1cc(C)c(-c2csc(NC(=O)/C=C/c3cccs3)n2)c(C)c1	58.2*	-13.1	-5.4	-57.9	-61.9*	69.4*
CCN(C[C@H]1N[C@@](CC)(C(=O)OC)[C@H]2C(=O)N(Cc3ccccc3)C(=O)[C@@H]12)S(=O)(=O)c1ccc(C(C)(C)C)cc1	24.4	-7.9	13.0	1.4	-10.8	9.7
Cc1occc(=O)c1O	-16.9	-4.6	-2.7	-1.4	-88.4*	5.4
CNC(=S)N/N=C1\C(=O)c2cccc3cccc1c23	-84.8	-41.1	-61.8	-38.1	-1.4	96.9*
CCc1cccc2sc(N3CCN(C(=O)c4ccc([N+](=O)[O-])o4)CC3)nc12	3.8	1.7	2.9	37.8	-5.0	26.6
Cc1onc(-c2c(Cl)cccc2Cl)c1C(=O)Nc1nc(C(C)(C)C)cs1	10.3	35.5	0.5	30.2	-12.3	12.7
O=C(N/N=C/c1ccc2c(c1)OCO2)C(=O)Nc1cccc(Cl)c1	3.6	-130.1	-24.5	-39.3	0.6	22.4

Screening results from PubChem.
